Results published in PubChem BioAssay AID2736 (Broad Institute, 2010).
The list shows a part of the results. A number with no mark means an inactive call. Activity calls are given as the source filed them.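 The calls were made as follows: active = every replicate shows more than 75% inhibition of signal versus neutral control wells; inconclusive = half to three quarters of replicates exceed 75% inhibition; inactive = fewer than half of replicates exceed 75% inhibition.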

Test: Vibrio harveyi AI-2 signaling luminescence modulation – JMH597 strain, confirmation (AID 2736)
Conditions: Vibrio harveyi JMH597 AI-2 quorum sensing luminescence, 9 h; at 7.5 µM; stronger effect = higher value; luxN and CqsS knockout, AI-2 only

Compound | inhibition
CCOc1ccc(/C=N/NC(N)=S)cc1 | 94.3% (active)
Cc1ccccc1C(=O)Nc1ccc(N2CCCCCC2)cc1 | 94.5% (active)
O=C(COC(=O)C1CCCCC1)Nc1ccc([N+](=O)[O-])cc1 | 95.3% (active)
Cc1ccsc1C(=O)OCC(=O)c1cc2ccccc2o1 | 96.8% (active)
CCOC(=O)c1nn(-c2cccc(C)c2)cc1C(=O)c1ccccc1 | 93.5% (active)
O=C(Cn1cnc2ccccc2c1=O)Nc1cccc(S(=O)(=O)N2CCCCC2)c1 | 88.6% (active)
O=C(CCC(=O)c1cccs1)Nc1nc2ccccc2s1 | 97.8% (active)
O=C1COc2ccc(S(=O)(=O)Nc3ccc(OC(F)(F)F)cc3)cc2N1 | 99.2% (active)
COc1cccc(NC(=O)NCc2ccc(F)cc2)c1 | 95.3% (active)
O=C(COc1ncnc2ccccc12)NC(=O)NCc1ccccc1 | 96.5% (active)
O=C(c1cc(-c2cccc(O)c2)on1)N1CCc2ccccc2C1 | 94.4% (active)
N/C(=N\OC(=O)CCc1ccccc1)c1cccnc1 | 93.1% (active)
O=C(/C=C/c1ccc2c(c1)OCCO2)c1ccc(O)cc1 | 95.7% (active)
COC(=O)c1ccc(SCc2ccccc2)nc1 | 97.3% (active)
Cc1ccc(NS(=O)(=O)c2ccc3c(c2)NC(=O)CO3)cc1 | 95% (active)
CC(CNc1ccc([N+](=O)[O-])cc1)NC(=O)c1ccccc1Br (stereo not drawn) | 8.81%
COc1ccc(/C(N)=N/OC(=O)Cc2ccccc2)cc1 | 96% (active)

Compound | inhibition
O=C(/C=C/c1ccc2c(c1)OCO2)NCc1ccc(F)cc1 | 94.2% (active)
Cc1cc(C(=O)OCC(=O)Nc2ccc(F)c(F)c2)c(C)o1 | 97.8% (active)
CC(C)(C)c1ccc(OC2=CS(=O)(=O)c3ccccc32)cc1 | 96.6% (active)
CN(Cc1cnccn1)C(=O)c1cc(COc2cccc(C(F)(F)F)c2)on1 | 97.2% (active)
Cc1ccc(NC(=O)C2CC2c2ccccc2)cc1 (stereo not drawn) | 94.7% (active)
O=S(=O)(Nc1cccc(Oc2ccc(Cl)cc2)n1)c1ccc(F)cc1 | 99.7% (active)
Cc1cccc(CSc2ccc(-c3cccs3)nn2)c1 | 96.9% (active)
Cc1ccc(Oc2cnn(-c3ccccc3)c(=O)c2Br)cc1 | 99.3% (active)
Cc1ccc(Cc2nc(-c3cccc(C)c3)no2)cc1 | 94.6% (active)
Cc1ccccc1NC(=O)CCOc1ccccc1 | 91.6% (active)
COC(=O)C1CCN(C(=O)c2ccc3oc(Cc4ccc(Cl)cc4)nc3c2)CC1 | 96.4% (active)
Cc1nn(CC(=O)Nc2ccc(F)cc2)c(=O)c2ccccc12 | 99% (active)
CC(=O)c1cccc(OCc2cc(C(=O)NC(C)Cc3cccnc3)no2)c1 (stereo not drawn) | 95.5% (active)
O=C(Nc1ccc(F)c(Cl)c1)C1CCN(S(=O)(=O)c2cccnc2)CC1 | 98.4% (active)
S=C(NCc1ccc(Cl)cc1)NC1CCCCC1 | 95.5% (active)
Cc1cc(CN(C)C(=O)c2cc(COc3ccc(C)c(C)c3)on2)n[nH]1 | 97.5% (active)
